# Test results reported in PubChem BioAssay AID588342 (National Center for Advancing Translational Sciences (NCATS), 2011).
# The campaign covered roughly 360,000 compounds. About 25,000 (6.9%) were called active. Not shown: some 9% with an inconclusive outcome. The sample holds actives, similar compounds and a random draw of the others, so the mix is not that of the screen. Unmarked numbers belong to inactive results. Calls come from the whole dose curve; as a rule, active = well fitted inhibition curve with a large enough effect; inconclusive = small, poorly fitted or top-dose-only effect; inactive = flat fitted curve, though single readings scatter.
# Target: Luciferin 4-monooxygenase (Photinus pyralis) (UniProt P08659)
# Sequence (P08659 whole entry, looked up): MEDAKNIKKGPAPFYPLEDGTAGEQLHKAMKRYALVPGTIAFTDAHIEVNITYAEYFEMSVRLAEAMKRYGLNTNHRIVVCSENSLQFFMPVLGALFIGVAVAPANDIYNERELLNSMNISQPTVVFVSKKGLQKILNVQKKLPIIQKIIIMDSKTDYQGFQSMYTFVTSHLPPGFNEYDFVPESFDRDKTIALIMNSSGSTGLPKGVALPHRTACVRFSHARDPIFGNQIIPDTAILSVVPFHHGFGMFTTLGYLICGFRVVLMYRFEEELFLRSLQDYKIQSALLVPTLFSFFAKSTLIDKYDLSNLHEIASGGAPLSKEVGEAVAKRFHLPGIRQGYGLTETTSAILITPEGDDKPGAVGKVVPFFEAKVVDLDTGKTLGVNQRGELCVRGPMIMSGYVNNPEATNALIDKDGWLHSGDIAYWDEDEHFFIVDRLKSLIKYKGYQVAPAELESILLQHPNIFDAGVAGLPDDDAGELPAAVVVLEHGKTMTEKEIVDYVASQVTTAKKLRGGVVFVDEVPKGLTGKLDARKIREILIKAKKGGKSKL
# Experiment: qHTS profiling assay for firefly luciferase inhibitor/activator using purifed enzyme and Km concentrations of substrates (counterscreen for miR-21 project); note: nearly all actives have a fitted effect of over 55% in size;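 for activity change, negative = inhibition: plate controls were vehicle for no effect and reference inhibitor for full effect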
# Conditions: purified FLuc, luminescence inhibition; series mostly up to 57.5 µM; activity change, negative = inhibition: at the top concentration
# Text: MLPCN Grant: 1 R21 NS059478-01 (miR-21 grant) Assay Provider: NCGC NCGC Assay Overview: Firefly (Photinus pyralis) luciferase is one of the most commonly used transcriptional reporters for a number of reasons. It is considered one of the more dynamically responsive reporters -that is, responsive to changes in reporter transcription - as it requires no post-translational modifications and is enzymatically active directly after protein synthesis (Wood, 1998). Additionally, the half-life of the luciferase protein is short relative to other reporter-gene products (Wood, 1995). Whereas reporters with long half-lives potentially allow for increased signal due to accumulation of reporter-gene product, once accumulated in the cell, dynamic changes in reporter-gene expression may be difficult to detect(Fan and Wood, 2007; Almond et al., 2004). It has been shown that wild-type P. pyralis luciferase has a half-life of approximately […] hours in mammalian cells (Thompson et al., 1991). Firefly luciferase reporter-gene assays are also generally considered one of the most sensitive assay types (Wood, 1995; Wood, 1998). Although light produced in a bioluminescence reaction is of lower intensity than that produced during fluorescence emission, this is offset by little to no background light inherent to luminescent assays. Thus the luciferase reporter can be expressed at much lower levels than fluorescent proteins while still providing robust signal. # However, it was initially observed, in 1991, by Thompson et al., that compounds that resemble the substrates of firefly luciferase (FLuc) can act as competitive inhibitors of the enzyme, and that these compounds, upon interaction with luciferase in the cell, can actually stabilize the protein and increase its half-life. Accumulated intracellular FLuc protein can be measured as an increase in luminescence signal, upon addition of detection reagents (which contain high concentrations of FLuc substrates) commonly used in high-throughput screening. In cell-based reporter gene assays that use FLuc as the reporter gene to quantitate the potential influence of a given compound against the target biology, this apparent increase in luminescence can mistakenly be interpreted as identification of a compound that is active against the target of interest. This is the case for the miR-21 FLuc reporter gene assay used to identify inhibitors of the miR-21 pathway (PubChem AID 2289) - compounds of interest will inhibit miR-21 biogenesis/expression or activity, and are identified by causing an increase in luminescence, due to increased FLuc translation. However, FLuc inhibitory compounds that stabilize the FLuc protein will give an identical read-out, making it difficult to distinguish compounds that are active against the target from those active against FLuc. Previous profiling work to determine the prevalence of compounds that affect FLuc enzymatic activity (PubChem AID 411) identified that ~3% of the MLSMR library (then at ~72K) inhibited FLuc. […] Since the MLSMR had grown to ~350K compounds, and since it was expected that a significant percentage of compounds found active in the miR-21 FLuc assay would be FLuc inhibitors, the library was screened for activity against FLuc using a biochemical assay of purified FLuc and KM concentrations of FLuc substrates (D-luciferin and ATP).
# NCGC Assay Protocol Summary: Reagents: 50mM Tris acetate, pH 7.5; 10mM Mg acetate; 10uM D-luciferin (Sigma #L9504); 10uM ATP; 0.01% Tween-20; 0.05% BSA; 10nM P. pyralis luciferase (Sigma #L9506) Control compounds used were two known firefly luciferase inhibitors (compounds (2) and (5) in Auld et al., 2010), and DMSO. […]
Structure (SMILES),"activity change, negative = inhibition",Potency
O=C(Nc1ccccc1N1CCN(c2ccccc2)CC1)c1cccc(F)c1,-0.474%,–
O=C(O)CS/C(=C\c1ccc(F)cc1)c1nc2ccccc2s1,–,23.9 µM (active)
CC(Oc1ccc(Cl)cc1)C(=O)OCC(=O)Nc1ncc(Cl)cc1Cl (stereo unspecified),4.74%,–
Cc1cccc(CSc2nc3ccncc3n2CC(=O)N(C)C2CCCCC2)c1,-10.8%,–
O=C(Nc1c(Cl)cccc1Cl)C1CCC1,2.13%,–
CCCn1nnc2sc3c(c2c1=O)CCC(C)C3 (stereo unspecified),–,15.1 µM (active)
Cc1cc(C)c(NC(=O)CS(=O)CC(=O)Nc2cccnc2)c(C)c1 (stereo unspecified),0.546%,–
Cc1ccc2nc(-c3ccccn3)cc(C(=O)Nc3ccc4c(c3)OCO4)c2c1,-4.26%,–
Cc1ccc(C(=O)Nc2ccc(NC(=O)c3cccs3)cc2)c(C)c1,0.511%,–
Cn1cc(CCC(=O)NCc2ccc3c(c2)OCO3)c2ccccc21,-3.15%,–
Oc1ccc(-n2nnnc2SCc2c(F)cccc2Cl)cc1,-3.56%,–
Cc1ccc(NC(=O)Nc2nnc(-c3ccncc3)s2)cc1,-1.13%,–
O=C(CSc1nc2ncccc2[nH]1)Nc1ccc2c(c1)OCCO2,–,15.1 µM (active)
CN(c1ccccc1)S(=O)(=O)c1cc(C(=O)Nc2nc3ccccc3[nH]2)ccc1Cl,-20.5%,–
COc1ccc(C(=O)N2CCCN(C)CC2)c(OC)c1,0.687%,–
COc1cc(/C=N\NC(=O)c2nonc2N)c(OC)cc1Br,-2.25%,–
CCOc1ccc(C(=O)Nc2cccc(SC)c2)cc1,–,6.01 µM (active)
O=C(CN1CCCCCC1)Nc1c(Cl)cc(Cl)cc1Cl,–,15.1 µM (active)
COc1ccccc1C(=O)Nc1c(C(=O)N(C)Cc2ccccc2)sc2nc(C)c(Cl)c(C)c12,1.14%,–
CN(C(=O)Cn1nnc(-c2ccc(F)cc2)n1)C1CCS(=O)(=O)C1 (stereo unspecified),3.37%,–
CCOC(=O)Cc1csc(SCC(=O)Nc2ccc(C)cc2F)n1,2.01%,–
O=C(NCc1ccc2c(c1)CCN2C(=O)c1ccccc1)c1ccccc1,-4.72%,–
CCCN(CCC)CCNC(=O)Cn1cnc2sc(C)c(S(=O)(=O)N3CCC(C)CC3)c2c1=O,0.958%,–
S=C(Nc1ccc(Br)cc1Cl)NC1CCN(Cc2ccccc2)CC1,0.728%,–
CC(C)C(=O)OCC(=O)Nc1ccc2c(c1)CCC2,–,19 µM (active)
COc1ccc(-c2nc3ccccc3c(=O)n2CCc2ccc(O)cc2)cc1,–,21.3 µM (active)

Structure (SMILES),"activity change, negative = inhibition",Potency
CN(C(=O)c1ccc2c(c1)N(Cc1cccc(Cl)c1)C(=O)c1ccccc1S2=O)C1CCCCC1 (stereo unspecified),-10.7%,–
O=C1NN(c2ccccc2)C(=O)/C1=C/c1ccc(-c2cccc(C(=O)O)c2)o1,–,26.9 µM (active)
Cc1ccccc1-c1nc2cc(NC(=O)c3cccc(OCCC(C)C)c3)ccc2o1,-3.07%,–
S=c1[nH]nc(-c2cc(-c3ccccc3)n[nH]2)n1/N=C/c1c2ccccc2cc2ccccc12,-14.2%,–
COCCn1c(C)cc(C(=O)CSc2ncnc3sc4c(c23)CCC4)c1C,8.69% [at 2.3 µM],–
CC(=O)N/C(=C/c1ccc(Cl)cc1)C(=O)NCCc1c[nH]c2ccccc12,-0.391%,–
COc1ccc(NC(=O)C(Br)C(C)C)cc1 (stereo unspecified),-4.38%,–
C/C(=N\Nc1ccc(S(N)(=O)=O)cc1[N+](=O)[O-])c1cccs1,0.692%,–
O=C(c1ccncc1)N1CCN(c2ccc3ccccc3n2)CC1,4.69%,–
COc1ccc(OC)c(/C(C)=N\NC(=O)c2cc3cc(Cl)ccc3n2C)c1,0.109%,–
COc1ccc(Cl)cc1NC(=O)COc1ccc2c(c1)OCO2,1.56%,–
Oc1ccccc1-c1nc(/C=C/c2ccc(F)cc2)no1,–,0.757 µM (active)
COc1ccc(C(=O)COC(=O)COc2ccc(C)c(C)c2)cc1,-17.9%,–
COc1ccc2ncc3c(-c4ccc(C)c(C)c4)nn(CC(=O)NC4CCCC4)c3c2c1,-4.06%,–
O=c1c2cccnc2n(Cc2cccc(F)c2)c(=O)n1Cc1ccccc1Cl,-8.13%,–
Cc1cc(C)nc(N2CCC(C(=O)Nc3ccc4c(c3)OCCO4)CC2)n1,-8.26%,–
CCOC(=O)C1CCN(c2csc3ccc(C)cc3c2=O)CC1,–,7.57 µM (active)
COc1ccc(C2(C)ON(c3ccccc3C(F)(F)F)C2=O)cc1 (stereo unspecified),0.0812%,–
COc1ccccc1Oc1ccc(N/C=C2/CCCC2=O)cc1,-13.2%,–
O=C(CN(C(=O)c1csnn1)c1cccc(Cl)c1)NC1CCCC1,0.359%,–
Cc1cccc(NC(=O)c2ccc3nsnc3c2)c1C,-18.7%,–
CN(c1ccccc1)c1ccc(/C=c2\s/c(=C(/C#N)C(=O)C(C)(C)C)n(Cc3ccco3)c2=O)cc1,–,15.1 µM (active)
O=C(CNC(=O)c1cccnc1)N/N=C/c1cccnc1,2.58%,–
Cc1cccc(-n2c(C)cc(/C=N/NC(N)=S)c2C)c1,-19.6%,–
COc1cc(OC)c(NC(=O)N2CC3CCCN3c3ccccc32)cc1Cl (stereo unspecified),-9.36%,–
